Cardiac RTF inh: cardiac RTF calcium sensitivity inhibitors, primary screen, biochemical, IANBD-TnC fluorescence, EC70 calcium; IANBD-labeled cardiac RTF, Ca2+ fluorescence; inhibition, % at 7.15 µM; 0.12% of 340,000 active; AID 493244, 2011;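 active = inhibition above the mean inhibition of all tested compounds plus 3 SD, cut at about 17% in these data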;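 note: assay run at fixed EC70 calcium of 1.6 mM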
LANA DNA inh: inhibitors of KSHV C-LANA binding to DNA, primary screen, biochemical, fluorescence polarization, FAM-LBS DNA, MBP-C-LANA, single point; 0.078% of 340,000 active; inhibition, % at 9 µM; AID 504423, 2011;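 active = highest replicate inhibition at or above 60% at 9 µM, even if other replicates fall short; inactive = all replicates below 60% inhibition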;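 note: 0% = neutral control wells and 100% = 4 µM acridine orange control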
eLon inh: inhibitors of E. coli Lon protease, primary screen, biochemical, fluorescence polarization; 0.42% of 360,000 active; purified E. coli Lon protease; inhibition, % at 7.94 µM; P0A9M0; in the data active = inhibition above about 13%, passing the limit was not always enough;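 note: 0% = enzyme with probe and DMSO and 100% = no enzyme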
Target sequence (P0A9M0 whole entry, looked up): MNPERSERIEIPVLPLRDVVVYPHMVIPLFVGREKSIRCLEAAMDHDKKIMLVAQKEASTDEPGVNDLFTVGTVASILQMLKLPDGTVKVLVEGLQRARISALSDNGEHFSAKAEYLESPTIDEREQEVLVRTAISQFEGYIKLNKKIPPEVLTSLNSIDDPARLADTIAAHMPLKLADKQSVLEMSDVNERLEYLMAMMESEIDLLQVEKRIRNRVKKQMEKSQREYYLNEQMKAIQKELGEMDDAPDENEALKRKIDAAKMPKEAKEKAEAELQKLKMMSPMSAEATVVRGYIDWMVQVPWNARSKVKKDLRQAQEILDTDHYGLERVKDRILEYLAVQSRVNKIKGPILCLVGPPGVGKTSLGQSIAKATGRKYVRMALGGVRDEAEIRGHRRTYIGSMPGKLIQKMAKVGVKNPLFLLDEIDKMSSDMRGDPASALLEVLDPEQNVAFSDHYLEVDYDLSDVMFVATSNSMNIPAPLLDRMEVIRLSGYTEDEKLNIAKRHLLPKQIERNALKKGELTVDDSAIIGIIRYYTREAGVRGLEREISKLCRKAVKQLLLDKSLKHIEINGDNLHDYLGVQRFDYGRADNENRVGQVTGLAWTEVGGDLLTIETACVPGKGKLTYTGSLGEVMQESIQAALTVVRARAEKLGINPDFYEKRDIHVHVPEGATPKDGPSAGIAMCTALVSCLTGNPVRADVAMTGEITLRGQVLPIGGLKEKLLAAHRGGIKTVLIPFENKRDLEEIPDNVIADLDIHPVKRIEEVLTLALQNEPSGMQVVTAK
Keap1-Nrf2 PPI: Keap1-Nrf2 protein-protein interaction inhibitors, primary screen, biochemical, fluorescence polarization, single point | Kelch-like ECH-associated protein 1 (Homo sapiens), Q14145 | 0.15% of 340,000 active | inhibition, % at 9.4 µM | Keap1 Kelch-Nrf2 peptide fluorescence polarization, 1536-well; in the data active = inhibition above about 12%;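 note: human Keap1 Kelch domain with fluorescein labeled Nrf2 9mer peptide probe; 0% = neutral control wells and 100% = peptide positive control; higher means more block of Keap1 binding to Nrf2 peptide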
RTF Ca sens act: cardiac RTF calcium sensitivity activators, primary screen, biochemical, IANBD-TnC fluorescence, EC20 calcium. IANBD-labeled TnC RTF fluorescence at EC20 calcium; 0% EC20 calcium, 100% full calcium. activation, % at 7.2 µM. 0.24% of 340,000 active. AID 493008, 2010;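 active = activation above the mean over all tested compounds plus 3 SD, cut at about 30% in these data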;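 note: rise in fluorescence read as greater calcium sensitivity of cardiac thin filaments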
Numbers without * were called inactive; i = inactive; . = not tested or not shown. Only some compounds are listed: those with a hit (about 0.82% of all), similar ones and a draw of the others.

SMILES	Cardiac RTF inh	LANA DNA inh	eLon inh	Keap1-Nrf2 PPI	RTF Ca sens act
CCCN1C(=O)S/C(=C\c2ccc(N3CCOCC3)o2)C1=O	-98	-18	-34	-98	171*
N=C1/C(=C\c2coc3ccccc3c2=O)C(=O)N=C2SC(c3ccncc3)=NN12	-171	-24	-351	-62	92*
COCCn1c(SCC(=O)NC2CCCC2)nnc1-c1ccco1	5	-2	-2	-1	-1
COc1cc2c(cc1[N+](=O)[O-])-c1ccc([N+](=O)[O-])cc1C2	.	.	-8	.	.
Cn1ncc(N=Cc2c(O)ccc3ccccc23)c1C(=O)Nc1cccc(Cl)c1	-8	7	-3	8	43*
COc1ccc(N(Cc2cc(=O)[nH]c3ccccc23)C(C)=O)cc1	3	-1	-4	-8	-1
Cc1cncc(NCc2ccc3c(c2)OCO3)n1	.	.	-4	.	.
COC(=O)c1ccccc1NC(=S)NC(=O)c1ccc(C)cc1	-8	1	-6	3	5
Cc1ccc(-c2ccccc2NC(=O)CCl)o1	-3	1	-2	0	-4
Cc1cc(Br)c2c(c1)C(O)(N1CCCCC1C)C(=O)N2 (stereo unspecified)	-3	0	-10	-5	30*
CCCCN1C(=O)/C(=C/C=C2\Oc3ccccc3N2CC)SC1=S	-241	1	-467	-8	186*
CC(C)CSC1=NSC2=NC(=O)/C(=C\c3coc4ccccc4c3=O)C(=N)N12	i	5	-256	-122	662*
O=C(NCCCCc1ccccc1)C1CCCC1	1	101*	1	-3	-4
CCOc1ccc(C2OC34CCCCC3C(C#N)(C#N)C2(C#N)C(=N)O4)cc1OC (stereo unspecified)	-35	42	34*	19*	29
Cc1cc(C(=O)O)ccc1-c1ccc(/C=C2\SC(=O)N(CC(=O)Nc3ccc4c(c3)OCO4)C2=O)o1	-2	11	6	13*	46*
COc1ccc(CCNC(=O)c2ccc3nc(-c4ccco4)c(-c4ccco4)nc3c2)cc1OC	20*	10	-4	5	-4
Oc1[nH]c2ccc(Br)cc2c1N=Nc1ccc(F)cc1	i	13	3	9	467*
CC1CCN(c2ccc3c(c2)S(=O)(=O)c2cccc(C(=O)NC4CCCCC4)c2C3=O)CC1	-15	2	-47	-9	33*
CCCc1cc(=O)[nH]c2nnc(SCC(=O)Nc3cccc(NC(C)=O)c3)n12	-5	-1	10	1	1
C=CCN1C(=O)/C(=C\C=C2\N(C)c3ccccc3C2(C)C)SC1=S	-31	-2	-108	-14	51*
CCOC(=O)N1CCN(C(=O)c2ccc3c(c2)N(Cc2cc(C)ccc2C)C(=O)c2ccccc2S3=O)CC1 (stereo unspecified)	2	1	-1	-6	-4
CCc1nc2ccc(C(=O)NCCc3ccc(OC)c(OC)c3)cc2nc1CC	-3	1	0	-4	-4
COC(=O)C1=C(C(=O)OC)[C@]2([C@H]3CCCCN[C@@H](Cc4ccccc4)C(=O)N3Cc3ccccc3)C=C[C@H]1O2	-6	1	-13	3	-2
NS(=O)(=O)c1ccc(N2N=C(c3ccccc3)CC2c2ccccc2)cc1 (stereo unspecified)	-48	-2	11	2	43*
O=C(c1coc(=O)c(Br)c1)N1CCC(C(O)(c2ccccc2)c2ccccc2)CC1	-3	0	-3	0	4
CC1(C(=O)NS(=O)(=O)c2ccc(Cl)cc2)CCN1C(=O)C1(c2ccc(Cl)cc2)CCC1 (stereo unspecified)	.	.	-4	.	.
CC(C)CC1C(C#N)=C(N)SC(N)=C1C#N	-37	-11	-188	-82	42*
CN(C)CCCNc1cc(O)c2ncccc2c1	-22	23	17	22*	-5
Cc1ccc(NC(=O)c2cc(S(=O)(=O)N3CCCCC3)ccc2N2CCOCC2)cc1S(=O)(=O)N(C)C	-110	-1	6	-2	83*

Assay outcomes deposited in PubChem BioAssay by several laboratories.
